A selection: hits, their analogues and other compounds. The true share with any hit is near 3.1%.
Autofluor counter: compound fluorescence in toxin protease inhibitor counterscreen; hit rate 3.1% among 360,000; AID 624483; compound autofluorescence counterscreen, microsphere flow cytometry; stronger effect = higher value; fluorescence intensity (no concentration beside the values); in the data active = fluorescence intensity above about 16000; inconclusive = no clear call, values can overlap the other calls
BoNT F protease: blocks Botulinum neurotoxin F light chain protease; Multiplex microsphere protease cleavage assay, flow cytometry; AID 588497; hit rate 0.22% among 360,000; inhibition, % at 10 µM; in the data active = inhibition above about 35%, passing the limit was not always enough; inconclusive = no clear call, values can overlap the other calls
Anthrax LF prot: blocks Bacillus anthracis lethal factor protease | P15917 | multiplex microsphere protease cleavage assay, LF | inhibition, % at 10 µM | hit rate 0.12% among 360,000 | AID 588501
PriA SSB inh: inhibitors of Klebsiella pneumoniae PriA binding to SSB C-terminal tail | inhibition, % at 33 µM | hit rate 0.6% among 430,000 | AlphaScreen SSBct-PriA binding, biotinylated peptide; in the data active = inhibition mostly above about 37%, no sharp cut-off; inactive = mostly below about 20%
BoNT A protease: BoNT A light chain protease inhibition. multiplex microsphere protease substrate cleavage, flow cytometry. hit rate 0.17% among 360,000. inhibition, % at 10 µM. AID 588499
Each line names hits and unclear results; the compound was inactive in the other large screens; ! = not confirmed by another sample. Rule as the data show it, unless noted: active = inhibition above about 30%; inconclusive = no clear call, values can overlap the other calls; inactive = below that.

CCc1cccc(CC)c1-n1c(SCC(=O)N2CCc3ccccc3C2)nnc1-c1cccnc1	Autofluor counter 36354
COc1ccc(NC(=O)c2ccccc2NC(=O)C2CCCCC2C(=O)O)cc1 (stereo not drawn)	BoNT F protease inconclusive
Cc1ccc(SCc2nc3ccccc3n2CC(=O)Nc2ccccc2)cc1	none
COc1ccc(NC(=S)Nc2ccc(N)c([N+](=O)[O-])c2)cc1	PriA SSB inh 39
O=S(=O)(Cc1cccc(Cl)c1)NCC1CCN(Cc2ccccc2)CC1	none (no result: Autofluor counter, BoNT F protease, Anthrax LF prot, BoNT A protease)
CCc1ccccc1NC1Nc2cc(C)nn2S1 (stereo not drawn)	none
Cc1ccc(-n2c(SCC(=O)N3CCCc4ccccc43)nnc2-c2cccnc2)c(C)c1	Autofluor counter 26671
CCCCN(CCCC)S(=O)(=O)c1ccc(NC(=O)CN2CCOCC2)cc1	Autofluor counter 20756
O=C(CN(c1ccccc1)S(=O)(=O)c1ccccc1)NN=Cc1ccco1	none (no result: Autofluor counter, BoNT F protease, Anthrax LF prot, BoNT A protease)
COc1ccc(C(=O)/C=C/c2ccc(/C=N\N(C)C)cc2)cc1OC	none (no result: Autofluor counter, BoNT F protease, Anthrax LF prot, BoNT A protease)
Cn1c(=O)c(=O)n(C)c2cc(S(=O)(=O)N3CCN(c4cccc(C(F)(F)F)c4)CC3)ccc21	Autofluor counter 21964
Cc1ccc(-c2c3c([nH]c(=S)c2C#N)CCCC3)o1	Autofluor counter 24820, BoNT A protease inconclusive
CCN1CCCc2cc(CCNC(=O)c3ccc(C(F)(F)F)cc3)ccc21	none (no result: Autofluor counter, BoNT F protease, Anthrax LF prot, BoNT A protease)
O=C(Nc1ccc(OC(F)F)cc1)Nc1cccc(C(F)(F)F)c1	Autofluor counter 20493, BoNT A protease inconclusive
CCOc1ccc(NC(=O)CSC2=NCCS2)cc1	none (no result: Autofluor counter, BoNT F protease, Anthrax LF prot, BoNT A protease)
CCCCC(C(=O)NCCC(C)C)N(CCCN1CCOCC1)C(=O)c1snc(C(N)=O)c1N (stereo not drawn)	Autofluor counter 20769
Cc1cc(C)cc(NC(=O)CS(=O)(=O)c2cn(CC(=O)N3CCCC3)c3ccccc23)c1	PriA SSB inh 50 (no result: Autofluor counter, BoNT F protease, Anthrax LF prot, BoNT A protease)
Cn1c(SCC(=O)N2CCOCC2)nnc1-c1cccc(NC(=O)c2ccccc2F)c1	Autofluor counter 20837
O=C(O)c1cn(-c2ccccc2)nc1-c1ccc(Cl)cc1	Autofluor counter 17250
O=C(COc1ccc(S(=O)(=O)NCc2ccccc2)cc1Cl)N1CCOCC1	Autofluor counter 23739
CCn1c2ccccc2c2cc(NC(=O)CSc3nnc(-c4ccc(OC)c(OC)c4)n3N)ccc21	Autofluor counter inconclusive
CCOC(=O)c1c(C)n(Cc2ccco2)c2ccc(OC)cc12	none
Cc1cc(NC(=O)c2nccnc2-c2nc3ccccc3s2)no1	none (no result: Autofluor counter, BoNT F protease, Anthrax LF prot, BoNT A protease)
O=C(NCCCn1ccnc1)/C(=C\c1ccco1)NC(=O)c1ccco1	none
COc1ccc(CC(=O)c2c(O)cc(O)cc2O)cc1OC	Autofluor counter 22635, BoNT A protease inconclusive
COc1ccccc1-n1cc(-c2ccccc2)c2c(=S)nc[nH]c21	PriA SSB inh 41
O=C(NN=Cc1ccc(F)cc1)c1cc(OCC(F)(F)F)ccc1OCC(F)(F)F	none (no result: Autofluor counter, BoNT F protease, Anthrax LF prot, BoNT A protease)
CCn1c2ccccc2c2cc(NC(=O)CSc3nnc(-c4cccc(OC)c4)n3N)ccc21	none
CN(C)S(=O)(=O)NCCNC(=O)c1cc(OCC(F)(F)F)ccc1OCC(F)(F)F	none
O=S(=O)(c1cccc2nsnc12)N1CCc2ccccc2C1	Autofluor counter 21361, BoNT A protease inconclusive
CCNC(=O)n1nccc1C(C)Oc1cccc(C(F)(F)F)c1 (stereo not drawn)	Autofluor counter 21560
Cc1nn(-c2cccc(C(F)(F)F)c2)c(=O)c2ccccc12	none
COc1ccc(NC(=S)Nc2ccc3nccnc3c2)cc1	PriA SSB inh 77
COc1cc(C(=O)N2CCN(C(=O)C(Cc3cc(C)ccc3C)NC(C)=O)CC2)cc(OC)c1OC (stereo not drawn)	Autofluor counter 22028
CC1CCN(C2=C(NS(=O)(=O)c3ccccc3)C(=O)c3ccccc3C2=O)CC1	PriA SSB inh 64 (no result: Autofluor counter, BoNT F protease, Anthrax LF prot, BoNT A protease)
COc1cc(CC(NC(C)=O)C(=O)NC2CCN(C(=O)c3cc(OC)c(OC)c(OC)c3)CC2)cc(OC)c1 (stereo not drawn)	none
CCN(CC)c1ccc(C=Nc2cc(C)ccc2C)c(O)c1	BoNT A protease 72
CCCNS(=O)(=O)c1ccc(NC(=O)Cc2cccs2)cc1	BoNT F protease inconclusive
O=C(O)CCC(=O)Nc1ccccn1	none (no result: Autofluor counter, BoNT F protease, Anthrax LF prot, BoNT A protease)
NC(=S)NN=C1c2ccccc2-c2ccccc21	none
Cc1cnc(NC(=O)CSc2nnc(-c3ccncc3)n2C2CCCCC2)s1	none
Cc1ccc(NC(=O)Cc2nnc(SCC(=O)c3ccc(Br)cc3)n2C)cc1	Autofluor counter 21836
COc1ccccc1OCc1nnc(SCC(=O)c2cc(Cl)ccc2OC)o1	Autofluor counter 21782, BoNT A protease inconclusive
COc1ccc(C(=O)N(CC2CCCO2)C(C(=O)NCCC(C)C)c2ccc(C)cc2)cc1OC (stereo not drawn)	none
Cn1nc(CNS(=O)(=O)c2ccc3c(c2)CCCC3)cc1C1CC1	none (no result: Autofluor counter, BoNT F protease, Anthrax LF prot, BoNT A protease)
COc1ccccc1NC(=O)CN1N=NC2C(=O)N(c3ccc(Br)cc3)C(=O)C21 (stereo not drawn)	none (no result: Autofluor counter, BoNT F protease, Anthrax LF prot, BoNT A protease)
O=C1/C(=C/c2cc([N+](=O)[O-])ccc2Cl)N2CCC1CC2	Autofluor counter 16507
CC(C)N1C(=O)CCC1C(=O)NCCc1ccccc1 (stereo not drawn)	Autofluor counter 23958
